The values that follow come from PubChem BioAssay (EPA / NIEHS).

Molecules are shown by their SMILES. Calls of active or inactive are those of the source. How the source made its calls: active means hit-call score of the fitted dose curve at least 0.9, where 1 is the maximum; inactive means score below 0.9.

Read-out in the assay: CFLAR gene, CFLAR (gene 8837)
Kind of assay: LTEA_HepaRG_CFLAR: Life Technologies and Expression Analysis (LTEA) Assay for CFLAR gene using HepaRG (AID 2283455). Particulars: mRNA level, 48 h; actives raise or lower the signal. How it is done:
LTEA_HepaRG is a cell based, multiplexed-readout assay that uses HepaRG, a human liver cell line, with measurements taken at 48 hours after chemical dosing on a 96-well plate.LTEA_HepaRG_CFLAR is one of 102 assay component(s) measured in the LTEA HepaRG cell culture assay. It is a marker of Cell proliferation, survival, death.Data from the assay component LTEA_HepaRG_CFLAR was analyzed into 1 endpoint. This assay endpoint, LTEA_HepaRG_CFLAR, was analyzed with bidirectional fitting relative to DMSO as the negative control and baseline of activity. Using a type of inducible reporter, measures of mRNA induction for gain or loss-of-signal activity can be used to understand regulation of transcription factor activity. To generalize the intended target to other relatable targets, this assay endpoint is annotated to the cell cycle intended target family, where the subfamily is Cell proliferation, survival, death.
A total of 1060 chemcials from the ToxCast library were tested in eight-point concentration-response experiments. Cell culture and cytotoxicity assays were conducted at Thermo Fisher Scientific's Custom Services facility (Madison, WI). A single lot of human HepaRG cells (Thermo Fisher Scientific, Frederick, MD) was used for the cell culture experiments. 96-well format collagen type I coated plates of human HepaRG cells were prepared using established methods. Briefly, cryopreserved HepaRG cells were thawed, plated at a density of approximately 100,000 cells/well in HepaRG Thaw, Plate, and General Purpose media (HPRG770, Thermo Fisher Scientific), and incubated for 48 hours. 0.5% DMSO was selected as vehicle control to balance the requisite need of DMSO in HepaRG cultures to maintain differentiation (for example, baseline metabolism, proportions of hepatocytes vs. cholangiocytes), while enabling further hepatic receptor pathway activation (for example, PXR and CAR) in response to chemical exposure. 48 hours after plating, the culture medium was replaced with HepaRG Serum-Free Incudtion Media. Cells were exposed to each test chemical in duplicate and maintained in CO2 incubators for another 48 hours. Chemical plates were thawed to room temperature and 200x concentrations of treatment groups were prepared. 8-point conentration-reponse curves were made with the highest exposure at 100 uM, followed by half-log dilutions, all in 0.5% DMSO. Each test plate contained variouse controls, induction positive controls (1mM phenobarbital), cytotoxicity positive controls ([…] aflatoxin B1), vehicle controls (0.5% DMSO), and total lysis controls (0.5% DMSO). Cell morphology images were taken using an Essen IncuCyte FLR automated microscope, with six 96-well plates imaged in about 24 minutes. Images were captured and exported and JPEG files. Spent culture media was transfered to black-well plates for the LDH assay, and remaining media was sorted at -80 C for later use. Cells were treated with RLT buffer and frozen until shipped for gene expression analysis. Total RNA was isolated from the cell suspension in 75 uL of Buffer RLT (Qiagen, Germantown, MD 20874) by Quintiles/Expression Analysis (Durham, NC) using a custom isolation procedure. Total RNA from each plate well was transferred to a preamplification plate. Fluidigm's 96.96 Dynamic ArrayTM (Fluidigm, Amsterdam, the Netherlands) technology was used for gene expression analyses by quantitative reverse transcription polymerase chain reaction (qRT-PCR, performed by Quintiles/Expression Analysis, Durham, NC)89. Standard TaqManTM Assays (Applied Biosystems/ThermoFisher Scientific, Foster City, CA) were used to assess the expression of 93 genes selected based on their selectivity and sensitivity to important hepatic receptors known to be modulated by environmental chemicals; importance in human hepatocyte functionality; and hepatotoxicity. […]
In general, AC50 refers to the concentration giving half of the maximal activity seen. As for `CC(C)(C)c1cc(O)c(C(C)(C)C)cc1O`, the AC50 is 77.4 µM (active).

Take `NCCO`: the call was inactive.

For the molecule `CCCCN(CCCC)CCCC`, the molecule was classed as inactive.

Turning to `COc1ccc2c(c1)c(CC(=O)O)c(C)n2C(=O)c1ccc(Cl)cc1`, the result was inactive.

In the case of `CNCc1cc(F)ccc1Oc1ccc(Cl)c(Cl)c1`, the AC50 is 12.1 µM (active).

Take `Cc1nc(-c2ccc3c(c2)CCN(CCC2CCC(NC(=O)/C=C/c4ccc(F)cc4)CC2)CC3)no1` (stereo not given): the result was inactive.

Consider `OC[C@@H](O)[C@@H](O)[C@H](O)[C@H](O)CO`, for which the molecule was called inactive.

Turning to `COC(=O)c1ccc(O)cc1`, the molecule was called inactive.

In the case of `NS(=O)(=O)c1cc2c(cc1Cl)NCNS2(=O)=O`, the molecule was classed as inactive.

For the molecule `CCCCOC(=O)CCCCCCCCC(=O)OCCCC`, the outcome was inactive.

Consider `Cc1oc(-c2ccccc2)nc1CCOc1cccc2c1ccn2CCC(=O)O`, for which the AC50 was 10.7 µM (active).

As to `COc1ccc(S(=O)(=O)N2C(=O)[C@@](c3ccccc3OC)(N3C[C@H](O)C[C@H]3C(=O)N(C)C)c3cc(Cl)ccc32)c(OC)c1`, the result was inactive.

For the molecule `CN[C@H]1CC[C@@H](c2ccc(Cl)c(Cl)c2)c2ccc(S(N)(=O)=O)cc21`, the molecule was called inactive.

In the case of `O=c1c(O)c(-c2ccc(O)c(O)c2)oc2cc(O)cc(O)c12`, the result was inactive.

On to `CC(=O)Oc1ccccc1C(=O)O`, for which the molecule was classed as inactive.

Regarding `CCOC(=O)CCC(=O)OCC`, the result was inactive.

As for `Cc1ccc(C(C)C)c(O)c1`, the molecule was classed as inactive.

As for `Nc1ccc(S(=O)(=O)c2ccc(N)cc2)cc1`, the result was inactive.

`CCOC(=O)C(C)(C)Oc1ccc(Cl)cc1`: the call was inactive.

For `CN1CCCC1=O`, the molecule was classed as inactive.

With `Cc1ccc(Cl)cc1`, the molecule was classed as inactive.

As to `COc1ccc(C)cc1N`, the molecule was classed as inactive.

For `Clc1cc(Cl)c(Cl)cc1Cl`, the outcome was inactive.

`Cc1c(C(=O)O)c(O)cc2c1C(=O)c1c(O)c([C@@H]3O[C@H](CO)[C@@H](O)[C@H](O)[C@H]3O)c(O)c(O)c1C2=O`: the molecule was called inactive.

With `Cc1cccc(Nc2cc(Cl)nc(SCC(=O)O)n2)c1C`, the molecule was classed as inactive.

With `Oc1ccc2c(c1)OC[C@@H](N1CCC(O)(c3ccc(F)cc3)CC1)[C@H]2O`, the outcome was inactive.

Consider `CCCCCCCCCCO`, for which the result was inactive.

Regarding `Cc1cccc([N+](=O)[O-])c1C`, the call was inactive.

For `O=[N+]([O-])C(CO)(CO)CO`, the result was inactive.

In the case of `Nc1ccccc1N`, the AC50 was 61.4 µM (active).

On to `Cc1cc(=O)[nH]c(=S)[nH]1`, for which the outcome was inactive.

Regarding `CC(=O)OC/C=C(\C)CCC=C(C)C`, the result was inactive.

On to `Cc1ccc2ncccc2c1`, for which the molecule was classed as inactive.

Regarding `CCCCCCC(=O)OCC`, the outcome was inactive.

For `CCCCc1ccc2c(n1)[C@@H](c1ccc(OC)cc1C[C@H](C)C(=O)O)[C@H](C(=O)O)[C@H]2c1ccc2c(c1)OCO2`, the outcome was inactive.

Consider `c1cc(-c2ccncc2)ccn1`, for which the molecule was classed as inactive.

On to `NC(=O)Cn1c(=O)cc(CCN2CCN(c3nccc4sccc34)CC2)c2ccc(F)cc21`, for which the call was inactive.

As to `Cc1cc(NC(=O)C(=O)O)cc(C)c1Oc1ccc(O)c2c1CCC2`, the result was inactive.

Take `CC1=C(/C=C/C(C)=C/C=C/C(C)=C/CO)C(C)(C)CCC1`: the outcome was inactive.

Turning to `Oc1ccc2ccccc2c1N=Nc1ccccc1`, the AC50 was 11.3 µM (active).
